Lamin A splicing: changes lamin A minigene splicing in HeLa cells; 0.01% of 200,000 active; HeLa LMNA splicing GFP/RFP minigene ratio, 48 h; Potency, µM (titrated, usually from 46.1 µM), inactives show at the highest dose ratio change, negative = inhibition, hits mostly inhibitors; AID 1487; active = well fitted inhibition curve with a large enough effect in the signal ratio, with a control signal flat, not every such curve was filed as active; inconclusive = small, poorly fitted or top-dose-only effect, or effect the other way, or a change in a side signal; the % refers to the signal ratio; also: % is scaled to controls: 0 for no effect and ±100 for the full control effect
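Read-out is the ratio of GFP to DsRed2 object intensity, acquired by 488 nm laser-scanning cytometry on HeLa lamin A-EGFP minigene reporter cells. Compound incubation 48 hrs at 37 °C in Opti-MEM with 2% FBS; DMSO 0.5% final.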
HttQ103 aggreg: reduces HttQ103-GFP aggregates in PC12 cells. PC12 HttQ103-GFP aggregates, Acumen cytometry, 40 h. Potency, µM (series often up to 46.1 µM), for the others: at the highest dose activity change, negative = inhibition, actives largely listed as inhibitors. 1.1% of 220,000 active; active = well fitted curve in the direction sought with a large enough effect; inconclusive = small, poorly fitted or top-dose-only effect, or another doubt; inactive = no such curve, though single readings can be large; an effect the other way counts as inactive or inconclusive; also: % is scaled to controls: 0 for no effect and ±100 for the full control effect; nearly all actives have a fitted effect of over 60% in size
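Inducible Q103 Huntingtin exon 1–GFP PC12 line, 1500 cells/well in phenol red free DMEM with 5% equine and 5% calf serum. Tebufenozide 100 nM induced expression; compounds titrated; aggregates quantified by cytometry.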
HPGD inh: blocks human HPGD enzyme activity; P15428; purified HPGD, NADH fluorescence kinetic, PGE2 substrate; Potency, µM, for the others: top-dose activity change, negative = inhibition, hits mostly inhibitors; 4.3% of 150,000 active; also: % is scaled to controls: 0 for no effect and ±100 for the full control effect
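20 nM HPGD preincubated 15 min at room temperature with compound in 50 mM Tris-HCl pH 8, 0.01% Tween 20. Started with 1 mM NAD+ and 30 uM prostaglandin E2; NADH fluorescence (360/450 nm) read 5 times over 30-s intervals, last minus first.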
KDM4E inh: JMJD2E (human) inhibition | B2RXH2 | JMJD2E catalytic domain, FDH-coupled NADH fluorescence (FDH is formaldehyde dehydrogenase) | Potency, µM (top dose mostly 57.1 µM), for inactives: at the top dose activity change, negative = inhibition, usual class: inhibitors | 1.6% of 230,000 active | AID 2147;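 also: 0% = wells with enzyme and -100% = buffer wells without enzyme; nearly all actives have a fitted effect of over 50% in size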
Target sequence (B2RXH2 1-337 limits assumed): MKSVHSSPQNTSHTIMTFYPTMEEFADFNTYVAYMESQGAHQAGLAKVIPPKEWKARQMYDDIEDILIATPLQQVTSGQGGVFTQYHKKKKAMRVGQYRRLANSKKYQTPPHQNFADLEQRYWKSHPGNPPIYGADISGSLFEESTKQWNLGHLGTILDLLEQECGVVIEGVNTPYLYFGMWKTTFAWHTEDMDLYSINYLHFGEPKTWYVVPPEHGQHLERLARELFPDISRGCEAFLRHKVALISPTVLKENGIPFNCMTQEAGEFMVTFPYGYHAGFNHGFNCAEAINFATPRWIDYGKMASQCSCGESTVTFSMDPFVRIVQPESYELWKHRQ
HTT ATP protect: Huntington cell model cytoprotection by ATP luminescence. PC12 HTT-Q103 induced, cytoprotection, ATP luminescence, 40 h. Potency, µM (titrated, usually from 56.4 µM), without a hit: cytoprotection (ATP increase), usual class: activators. 0.14% of 230,000 active; active = well fitted curve in the direction sought with a large enough effect; inconclusive = small, poorly fitted or top-dose-only effect, or another doubt; inactive = no such curve, though single readings can be large; an effect the other way counts as inactive or inconclusive; also: % of control where 0% means no effect; nearly all actives have a fitted effect of over 45% in size
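Compounds were screened for protection of PC12 cells against cell death after tebufenozide induction (100 nM final) of mutant Huntingtin exon 1 (Q103) fused to GFP.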
ALDH1A1 block: blocks purified human ALDH1A1 activity; Purified ALDH1A1, NADH fluorescence, propionaldehyde substrate; Potency, µM (highest dose often 75.3 µM), inactives show at the top dose activity, negative = inhibition, hits mostly inhibitors; AID 1030; 7.3% of 220,000 active;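 also: plate controls were no enzyme wells and a reference inhibitor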
Target sequence (P00352 whole entry, looked up): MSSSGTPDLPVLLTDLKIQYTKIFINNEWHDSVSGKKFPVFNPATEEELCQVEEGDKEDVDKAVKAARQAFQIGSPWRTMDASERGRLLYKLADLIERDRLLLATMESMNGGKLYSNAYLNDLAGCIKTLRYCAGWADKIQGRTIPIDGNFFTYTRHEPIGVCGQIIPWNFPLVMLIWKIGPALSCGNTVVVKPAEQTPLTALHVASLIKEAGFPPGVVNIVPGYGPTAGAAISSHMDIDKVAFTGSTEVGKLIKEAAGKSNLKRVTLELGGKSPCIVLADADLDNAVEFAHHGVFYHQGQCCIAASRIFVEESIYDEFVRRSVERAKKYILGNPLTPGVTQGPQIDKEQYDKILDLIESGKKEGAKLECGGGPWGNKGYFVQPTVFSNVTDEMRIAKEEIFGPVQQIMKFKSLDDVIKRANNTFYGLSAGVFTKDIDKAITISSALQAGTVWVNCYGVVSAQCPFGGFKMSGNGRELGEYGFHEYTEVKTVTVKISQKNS
* = called active by the depositor; u = inconclusive; x = no result given; ! = a repeat was not active; [ ] = another dose, or the depositor's remark. An excerpt weighted towards active compounds, which were near 9.2% of everything screened. Unless noted, calls follow the shape of the dose curve; as a rule, active = well fitted inhibition curve with a large enough effect (not every such curve was filed as active); inconclusive = small, poorly fitted or top-dose-only effect, or another doubt; inactive = no such curve, though single readings can be large or run the other way. Potency is read from the fitted curve at half-maximal effect.

SMILES	Lamin A splicing	HttQ103 aggreg	HPGD inh	KDM4E inh	HTT ATP protect	ALDH1A1 block
O=C(COc1ccccc1)Nc1ccc(S(=O)(=O)N2CCCC2)cc1	4.4%	-13.4%	-6.6%	6.2%	-14.3%	-6.0%
COc1cccc(CCc2ccccc2OCC[C@@H]2C[C@@H](O)CN2C)c1	x	x	-6.9%	-6.7%	-210.1%	-2.0%
COC(=O)C1(CC(C)C)C=C2C(=C(C(C)C)C(=O)C2C)CN1 (centres undefined)	x	x	u	u	-66.6%	35.5µM*
Cc1cc(C2N=C(N)Nc3nc4ccccc4n32)c(C)n1-c1ccccc1Cl (centres undefined)	6.4%	u	-11.8%	2.7%	10.8%	1.12µM*
COc1cc(/C=N/Nc2nc(C)cc(C)n2)ccc1OC(=O)c1ccco1	-15.1%	7.6%	-5.2%	-8.6%	11.1%[10 µM]	-1.3%
Cc1cc(Nc2nc(Cl)c(Cl)cc2Cl)n(-c2ccccc2)n1	u	15.2%	-1.4%	2.5%	9.1%[1.9 µM]	10.6%
COc1ccc(-c2cn3c(n2)sc2cc(C(=O)NCCc4ccc(OC)cc4OC)ccc23)cc1	10.5%[46 µM]	x	x	x	x	x
OCCNc1nc(-c2ccccc2)c2cc(Cl)ccc2n1	x	-7.3%[9.22 µM]	x	-5.2%	-12.6%[10 µM]	u
O=C(c1csc2c1CCCCC2)N1CCN(c2ncccn2)CC1	1.3%	1.1%	-12.4%	-23.4%	-2.4%	20µM*
O=C1NC(c2ccccc2)=N/C1=C/c1ccco1	-3.1%	3.3%	u	1.5%	-33.9%[10 µM]	17.8µM*
Cn1cc(-c2nc3cncnc3n(CCN)c2=O)c2ccccc21	u	x	x	x	-5.8%	u
CC1CCc2c(sc3nc(CN4CCOCC4)nc(NS(=O)(=O)c4cccc([N+](=O)[O-])c4)c23)C1 (centres undefined)	-8.2%	u	-10.8%	-4.7%	-22.5%	4.47µM*
COc1cccc(CNC(=O)Cn2c(=O)nc(-c3ccccc3F)c3cc(Cl)ccc32)c1	-7.4%[46 µM]	x	x	x	x	x
O=C(Cc1cccs1)N/N=C/C=C/c1ccco1	1.6%	5.9%	u	6.4%	x	3.98µM*
Cc1cc(C2=NNC(=Nc3ccccc3)SC2)c(C)n1C	x	-8.1%	x	u	4.7%	u
N#Cc1ccccc1NC(=O)CNc1ccccc1N1CCCCC1	1.9%	7.2%[9.22 µM]	-11.5%	1.6%	18.3%	31.6µM*
O=C(COC(=O)c1ccc(Br)o1)Nc1ncc(Cl)cc1Cl	23.8%[46 µM]	10.4%	x	14.8%	-13.5%	18.9µM*
COc1ccc(O)c(/C=N/NC(=S)Nc2cccc(S(=O)(=O)N(C)C)c2)c1	u	u	u	-6.5%	-43.3%[10 µM]	u
CC(C)(C)c1csc(N/N=C/c2cccnc2)n1	u	-12.6%	x	6.1%	-48.1%	25.1µM*
O=S(=O)(Nc1nc2ccccc2nc1Nc1ccc2c(c1)OCCO2)c1cccs1	-9.3%	u	-14.7%	22.4µM*	-3.6%[0.074 µM]	3.6%
CC(=O)OCC(=O)[C@@]1(O)[C@H](OC(C)=O)C[C@H]2[C@@H]3CCC4=CC(=O)C=C[C@]4(C)[C@@]3(F)[C@@H](O)C[C@@]21C	x	x	-2.4%	x	-74.9%	-5.5%
O=C(COc1ccccc1)N1CCN(c2ccc([N+](=O)[O-])c(N3CCCCC3)c2)CC1	6.2%	-33.0%	-15.1%	-5.0%	-22.7%	10µM*
O=C(O)CCCSc1nc2ccccc2s1	x	x	-24.4%	x	-4.1%[10 µM]	-10.8%[13.5 µM]
Cc1ccc(S(=O)(=O)NCCCNS(C)(=O)=O)cc1	-0.1%	-6.8%	-5.9%	3.3%	10.6%	u
O=C(Nc1ccc(Cc2ccncc2)cc1)C1CCC(N2C(=O)C3C4C=CC(C5CC45)C3C2=O)CC1 (centres undefined)	u	u	-7.9%	2.9%	-66.3%	u
SMILES	Lamin A splicing	HttQ103 aggreg	HPGD inh	KDM4E inh	HTT ATP protect	ALDH1A1 block
O=C1CCCC/C1=C/Nc1ccc(S(=O)(=O)Nc2ncccn2)cc1	1.3%	9.4%	-27.4%	-4.9%	-9.2%	22.4µM*
CCCCNS(=O)(=O)c1cccc(S(=O)(=O)N2CCCC2)c1	-8.4%	-17.3%	-4.3%	3.1%	16.7%	14.1µM*
CCOC(=O)c1[nH]nc2c1C(=O)N(Cc1ccccc1)C2=O	u	23.2%	8.91µM*	-6.4%	-15.5%	u
Cc1cc(C(F)(F)F)nn1CC(=O)NNC(=S)Nc1ccc(Cl)cc1	5.8%	18.6%	-2.4%	0.2%	12.8%	u
O=C(Cl)c1cccc([N+](=O)[O-])c1	x	x	-5.8%	x	4.1%	11.2µM*
COc1ccccc1-c1c(C)nn2c(N3CCN(c4ccc(Cl)cc4)CC3)cc(C)nc12	-5.6%[46 µM]	x	x	x	x	x
C/C(=N\NC(=O)c1ccccc1[N+](=O)[O-])c1ccc(Br)s1	10.6%[46 µM]	22.1%	x	10.7%	u	3.3%
Cc1c(N=C2NC(=O)/C(=C/c3ccc(O)cc3)S2)c(=O)n(-c2ccccc2)n1C	-1.5%	u	-23.1%	11.8%	21.9%[10 µM]	0.3%
COc1ccccc1/C=N/NC(=O)CNC(=O)c1ccccc1	x	12.0%[9.22 µM]	x	-0.9%	5.2%[10 µM]	x
CC(C)c1nc2sc3c(=S)nc[nH]c3c2c2c1CCC2	x	-8.3%[9.22 µM]	x	4.0%	28.2%[10 µM]	x
O=C1c2cccc3c(O)ccc(c23)C(=O)N1Cc1ccccc1	u	10µM*	-29.4%	-0.9%	-34.3%	-7.9%
Cc1nc(N2CCCC2)c2c(C(=O)Nc3ccc(Br)cc3F)c(C)oc2n1	11.7%[46 µM]	x	x	x	x	x
CC(=O)c1sc(N/N=C\c2ccccc2O)nc1C	u	9.0%[9.22 µM]	x	28.2µM*	16.2%[10 µM]	-5.7%
O=C1CCCC=C1[C@H](O)c1ccc([N+](=O)[O-])cc1	x	x	x	x	-9.5%[10 µM]	-4.4%[13.5 µM]
O=C(Cc1ccc(Cl)cc1Cl)OCC(=O)N1CCN(C(=O)c2ccco2)CC1	-19.6%[9.22 µM]	12.7%	x	-6.7%	-17.6%	14.1µM*
CC(C)C1O[C@H](/C=C\c2ccccc2)OCC1(C)C (some centres undefined)	x	x	-11.6%	x	x	u
O=C(Cc1ccccc1)NCC(=O)OCC(=O)c1ccc([N+](=O)[O-])cc1	-1.1%	-10.5%	-2.2%	10.4%	-5.8%[0.074 µM]	1.41µM*
CCOC(=O)N1CCC(NC(=O)C2CCN(C(=O)N3CC(C)Oc4ccc(C)cc43)CC2)CC1 (centres undefined)	-1.0%	6.5%	-10.6%	2.4%	-10.4%[0.074 µM]	7.94µM*
C[C@@H]1O[C@H](O[C@@H]2[C@@H](Oc3cc(O)c4c(c3)O[C@H](c3ccc(O)cc3)CC4=O)O[C@@H](CO)[C@@H](O)[C@H]2O)[C@@H](O)[C@H](O)[C@@H]1O	-11.9%	x	-1.3%	4.9%[25.5 µM]	-2.1%[40.3 µM]	13.2%[20.9 µM]
COc1cc(C(c2sc3nc(C)nn3c2O)N2CC(C)CC(C)C2)cc(OC)c1OC (centres undefined)	-4.3%	14.0%	-15.2%	-2.7%	-12.0%	14.1µM*
CCC(COC(=O)Nc1cccc(C)c1)NC(=O)OCC(C)C (centres undefined)	u	10µM*	-13.8%	8.3%	-35.4%	-14.0%

Screening data: PubChem, National Center for Advancing Translational Sciences (NCATS)
